ATXN2 expr inh – inhibitors of ATXN2 expression | AID 1745845 | Potency, µM (series often up to 57 µM), most hits filed as inhibitors | HEK-293 ATXN2-luciferase reporter, luminescence, 24 h | actives 0.72% (n = 360,000); further: nearly all actives have a fitted effect of over 55% in size
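qHTS (up to 57 uM final) was run with 24 h compound exposure of reporter cells at 37 °C. Each well was multiplexed: SteadyGlo luminescence measured ATXN2-luciferase expression after a fluorogenic Gly-Phe-AFC viability readout (25 uM final).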
HT1080 IDH1KD tx – HT-1080 IDH1 knockdown cell toxicity (counter line). HT-1080 IDH1 knockdown viability, ATP luminescence, 48 h. Potency, µM (series often up to 46.1 µM), actives largely listed as cytotoxic. actives 2% (n = 360,000). AID 686971
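Assay cells: HT-1080 with IDH1 knockdown, 750 per well, RPMI/5% FBS. Exposure: 48 h at 37 °C following 2 h pre-incubation. Read: CellTiter-Glo luminescence; fitted concentration-response, curve class assigned.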
S2 tox – viability counter-screen for ATXN expression inhibitors; Potency, µM (doses to about 56.7 µM), hits mostly cytotoxic; actives 0.49% (n = 400,000); S2 cells (HEK-293 line with an ATXN2-luciferase reporter) viability, CellTiter-Fluor protease fluorescence, 24 h; further: nearly all actives have a fitted effect of over 40% in size
KB-V1 cytotox – kills drug-selected multidrug resistant KB-V1 cells. KB-V1 MDR cells viability, CellTiter-Glo, 72 h. Potency, µM (titrated, usually from 46.1 µM), most hits filed as cytotoxic. actives 3.4% (n = 400,000). AID 1347076; further: nearly all actives have a fitted effect of over 60% in size
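Following 72 h at 37 degrees C with compound, KB-V1 cell viability was read by CellTiter-Glo luminescence, medium being phenol-red-free DMEM plus 10% FBS; concentration-response parameters came from normalized, curve-fitted qHTS data.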
HT1080-NT tox – kills 2HG-producing HT-1080-NT fibrosarcoma cells; actives 1.6% (n = 360,000); Potency, µM (doses to about 46.1 µM), hits mostly cytotoxic; HT-1080-NT fibrosarcoma viability, CellTiter-Glo ATP luminescence, 48 h;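 further: NT is the 2HG producing partner of a matched IDH1 knockdown line; nearly all actives have a fitted effect of over 55% in size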
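Fibrosarcoma NT cells, 750 per well in 5% FBS RPMI, were exposed to compound for 48 hours. Viability: CellTiter-Glo luminescence.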
KB-3-1 cytotox – kills parental KB-3-1 adenocarcinoma cells | KB-3-1 viability, CellTiter-Glo ATP luminescence, 72 h | Potency, µM (series often up to 46.1 µM), most hits filed as cytotoxic | actives 1.4% (n = 400,000) | AID 1347075; further: nearly all actives have a fitted effect of over 60% in size
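Multi-concentration cytotoxicity screen in KB-3-1 cells grown in DMEM lacking phenol red with 10% FBS. After 72 h at 37 °C with compound, ATP-dependent luminescence was recorded.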
Numbers stand for hits; 0 = inactive; ? = inconclusive; - = no result given; [ ] = remark or other dose. Compounds with a hit are over-represented: about 6.2% of the library has one in this group of screens. The call rests on the fitted dose curve; in most records, active means well fitted curve in the direction sought with a large enough effect; inconclusive means small, poorly fitted or top-dose-only effect, or another doubt; inactive means no such curve, though single readings can be large; an effect the other way counts as inactive or inconclusive.

SMILES	ATXN2 expr inh	HT1080 IDH1KD tx	S2 tox	KB-V1 cytotox	HT1080-NT tox	KB-3-1 cytotox
Cc1ccc(CN(C(=O)c2ccccc2F)c2ccccn2)o1	0	-	0	0	-	0
Cc1ccc(S(=O)(=O)n2cc(-c3ccccc3)c3ccccc32)cc1	0	?	?	1.3µM	?	2.3µM
CCOC(=O)c1sc(=N)n(-c2ccc(OC)cc2)c1C	0	0	0	0	0	0
NC(=O)Nc1ccc(C(=O)OCC(=O)Nc2cccc(S(=O)(=O)NC3=NCCCCC3)c2)cc1	-	0	0	0	0	0
CCOc1c(N2CCOCC2)cnn(C)c1=O	0	-	0	-	-	-
O=C(c1ccco1)N1CCCN(C(=O)c2ccco2)CC1	0	0	0	0	0	0
O=C(NCCN1CCC(n2c(=O)[nH]c3ccccc32)CC1)c1ccc(Cl)c(Cl)c1	18µM	?	?	21µM	21µM	?
Cc1ccc(CN2CCc3nnc(C(NS(C)(=O)=O)C(C)C)n3CC2)cc1C (centres undefined)	-	-	0	-	-	-
CCOC(=O)c1oc2ccccc2c1NC(=O)Cc1cccs1	0	?	0	14.6µM	0	0
O=C(CCS(=O)(=O)c1cc2c3c(c1)CCN3C(=O)CC2)Nc1cccc(Br)c1	0	-	0	0	-	0
O=[N+]([O-])c1cc(CN2CCOCC2)c2cccnc2c1O	0	?	?	0	0	0
Oc1c(Br)cc(Br)cc1/C=N/NC(=S)N[C@H]1CC2C=CC1C2 (some centres undefined)	?	21µM	0	?	?	?
CN(c1ccc(C(=O)Nc2cccc(O)c2)cc1)S(=O)(=O)c1ccccc1	0	0	?	-	0	-
CC(NC(=O)CN(C)CC(=O)Nc1cccc(F)c1)c1ccccc1 (centres undefined)	0	0	0	18µM	0	0
O=C(Nc1cccc(Cl)c1)c1cc(S(=O)(=O)NCCc2ccc(Cl)cc2)ccc1F	0	29µM	0	?	?	0
COc1ccc(/C=N/Nc2nc(-c3cccc(S(=O)(=O)N4CCCC4)c3)cs2)cc1OC	0	0	?	0	0	0
O=C(N/N=C1\CCc2ccccc21)c1ccncc1	0	0	0	0	0	0
CC(=O)c1cccc(NC(=O)c2nc(-c3ccccc3)n(-c3cccc(Cl)c3)n2)c1	0	-	?	0	-	0
Cc1cc(NC(=O)CSc2nc3cc(Cl)ccc3o2)no1	0	0	0	0	0	?
O=C(CSc1nnc(-c2ccccn2)n1Cc1ccco1)c1ccccc1	0	0	0	?	0	0
CCOC(=O)Cc1csc(NC(=O)/C=C/c2ccc(Br)o2)n1	-	0	0	15µM	0	0
O=C1c2oc3ccccc3c(=O)c2C(c2ccccc2F)N1Cc1ccc2c(c1)OCO2 (centres undefined)	0	-	0	0	-	0
Cc1nn(-c2ccccc2)c2c1/C(=N/O)CC(C)(C)C2	0	0	0	16.4µM	0	0
COC(=O)[C@]12CCCCC=C1N(CCc1ccc(OC)c(OC)c1)C(=O)[C@H](CC(=O)NCC13CC4CC(CC(C4)C1)C3)C2	-	?	-	18µM	?	?
COc1ccccc1CNC(=O)C(CCSC)NC(=O)C1CCC(C)CC1 (centres undefined)	0	0	0	4.1µM	0	0
SMILES	ATXN2 expr inh	HT1080 IDH1KD tx	S2 tox	KB-V1 cytotox	HT1080-NT tox	KB-3-1 cytotox
COc1ccc(C2CC(c3cccs3)=NN2C(=O)c2ccccc2)cc1OC (centres undefined)	0	0	?	0	0	0
Cc1ccc(N=Nc2ccc(O)c(/C=N\NC(=O)c3ccc(N)cc3)c2)cc1C	?	1.58µM	?	0	3.98µM	0
CCOc1ccc(NC(=O)CSc2nc3c(c(=O)n2C)SC(C)C3)cc1 (centres undefined)	?	0	0	0	0	0
COc1ccc(C(=O)Nc2c(C)ccc3nsnc23)cc1[N+](=O)[O-]	0	0	0	15µM	0	0
CCCNC(=S)Nc1cccc(C(F)(F)F)c1	0	0	0	0	0	0
COc1ccccc1-n1cc([C@@H]2C[C@H]3CN(c4ccccc4)C(=O)[C@]34CCCN24)cn1	?	5.8µM	?	7.31µM	?	0
CCN1CCCC1CNC(=O)c1cnn(-c2ncc(C)c(-c3ccc(F)cc3)n2)c1C(C)C (centres undefined)	-	-	0	-	-	-
Cc1ccc2nc(-c3ccncc3)c(Nc3ccc(C(C)C)cc3)n2c1	0	-	?	0	-	0
COc1cc(/C=N/Nc2nc(C)nc3c2cnn3-c2ccccc2)ccc1O	0[11.3 µM]	?	0	8.2µM	?	?
O=C(NC1CCCCC1)/C(=C/c1ccc(Cl)cc1)NC(=O)c1ccccc1	0	-	0	0	-	0
COc1cccc2c1Oc1ncccc1N(c1ccc(C(=O)NCc3ccccc3Cl)s1)C2	-	-	-	0	-	0
CN(C)c1ccc(/C=C/c2ccc3ncccc3c2)cc1	-	-	-	0	-	0
Cc1ccc(C(=O)Nc2nc(C(N)C(C)C)cs2)cc1 (centres undefined)	0	0	0	0	0	0
CCOc1ccccc1N1CCN(C(=O)C2c3ccccc3Oc3ccccc32)CC1	0	18µM	0	15µM	?	13µM
CNc1nc(NCC2CCCCC2)c2sccc2n1	?	23.1µM	-	0	23.1µM	0
C[C@@H]1CCCCO[C@@H](CN(C)C(=O)C2CCCCC2)[C@@H](C)CN([C@H](C)CO)C(=O)c2cc(NC(=O)NC3CCCCC3)ccc2O1	?	0	?	0	0	0
CCOc1cc(/C=N/N=C(\N)c2nonc2N)cc(Br)c1OCc1cccc2ccccc12	?	18.4µM	?	?	23.1µM	?
CCOC(=O)c1sc(=S)n(C)c1NC(=O)c1ccc(OC)cc1	0	0	0	0	0	0
Cc1ccc2c(c1)CCCN2C(=O)c1cccs1	0	?	?	16.4µM	0	0
COc1cc(/C=N/NC(=O)COc2cccc(F)c2)ccc1OS(=O)(=O)c1ccc(C)cc1	0	?	0	5.8µM	0	?
COC(=O)c1c(NC(=O)c2ccccc2)sc2c1CC(C)(C)NC2(C)C	0	0	0	0	0	0
CCn1c2ccccc2c2cc(/C=N/NC(=O)c3ccccc3C)ccc21	?	21µM	0	5.2µM	15µM	21µM
CC1CCN(S(=O)(=O)c2cc(C(=O)NCc3ccccc3)n(C)c2)CC1	0	-	0	0	-	0

Source: PubChem BioAssay (National Center for Advancing Translational Sciences (NCATS))
